From ChEMBL document CHEMBL1961873, “Compounds: GSK PKIS; Assays: Nanosyn kinase panel” (2012)

Key:
[1] = target: T1, Inhibitor of nuclear factor kappa-B kinase subunit epsilon (Homo sapiens) (UniProt Q14164); settings: at 1 µM;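 further: reported values are averaged percent inhibition figures against human IKKε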
T1 sequence (whole entry): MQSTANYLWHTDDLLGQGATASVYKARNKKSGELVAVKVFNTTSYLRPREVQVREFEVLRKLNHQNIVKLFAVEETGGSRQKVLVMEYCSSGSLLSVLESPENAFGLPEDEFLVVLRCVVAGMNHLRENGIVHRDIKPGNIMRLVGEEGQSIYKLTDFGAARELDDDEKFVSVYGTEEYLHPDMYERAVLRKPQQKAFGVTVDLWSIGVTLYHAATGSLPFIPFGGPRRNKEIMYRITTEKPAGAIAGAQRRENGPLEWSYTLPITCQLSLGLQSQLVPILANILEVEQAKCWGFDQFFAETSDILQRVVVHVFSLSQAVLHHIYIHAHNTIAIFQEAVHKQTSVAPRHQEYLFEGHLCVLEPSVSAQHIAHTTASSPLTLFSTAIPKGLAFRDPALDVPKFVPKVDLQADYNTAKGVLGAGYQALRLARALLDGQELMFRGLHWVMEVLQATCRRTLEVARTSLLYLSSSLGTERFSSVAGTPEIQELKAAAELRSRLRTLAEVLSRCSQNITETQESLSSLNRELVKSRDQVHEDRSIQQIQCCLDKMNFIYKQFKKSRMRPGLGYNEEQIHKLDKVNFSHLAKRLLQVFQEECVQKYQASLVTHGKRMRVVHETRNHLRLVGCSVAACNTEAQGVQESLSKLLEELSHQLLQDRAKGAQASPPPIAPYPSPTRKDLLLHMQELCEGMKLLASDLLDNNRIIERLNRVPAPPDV

[2] = target: T2, Serine/threonine-protein kinase Nek1 (Homo sapiens) (UniProt Q96PY6); settings: at 0.1 µM
T2 sequence (whole entry): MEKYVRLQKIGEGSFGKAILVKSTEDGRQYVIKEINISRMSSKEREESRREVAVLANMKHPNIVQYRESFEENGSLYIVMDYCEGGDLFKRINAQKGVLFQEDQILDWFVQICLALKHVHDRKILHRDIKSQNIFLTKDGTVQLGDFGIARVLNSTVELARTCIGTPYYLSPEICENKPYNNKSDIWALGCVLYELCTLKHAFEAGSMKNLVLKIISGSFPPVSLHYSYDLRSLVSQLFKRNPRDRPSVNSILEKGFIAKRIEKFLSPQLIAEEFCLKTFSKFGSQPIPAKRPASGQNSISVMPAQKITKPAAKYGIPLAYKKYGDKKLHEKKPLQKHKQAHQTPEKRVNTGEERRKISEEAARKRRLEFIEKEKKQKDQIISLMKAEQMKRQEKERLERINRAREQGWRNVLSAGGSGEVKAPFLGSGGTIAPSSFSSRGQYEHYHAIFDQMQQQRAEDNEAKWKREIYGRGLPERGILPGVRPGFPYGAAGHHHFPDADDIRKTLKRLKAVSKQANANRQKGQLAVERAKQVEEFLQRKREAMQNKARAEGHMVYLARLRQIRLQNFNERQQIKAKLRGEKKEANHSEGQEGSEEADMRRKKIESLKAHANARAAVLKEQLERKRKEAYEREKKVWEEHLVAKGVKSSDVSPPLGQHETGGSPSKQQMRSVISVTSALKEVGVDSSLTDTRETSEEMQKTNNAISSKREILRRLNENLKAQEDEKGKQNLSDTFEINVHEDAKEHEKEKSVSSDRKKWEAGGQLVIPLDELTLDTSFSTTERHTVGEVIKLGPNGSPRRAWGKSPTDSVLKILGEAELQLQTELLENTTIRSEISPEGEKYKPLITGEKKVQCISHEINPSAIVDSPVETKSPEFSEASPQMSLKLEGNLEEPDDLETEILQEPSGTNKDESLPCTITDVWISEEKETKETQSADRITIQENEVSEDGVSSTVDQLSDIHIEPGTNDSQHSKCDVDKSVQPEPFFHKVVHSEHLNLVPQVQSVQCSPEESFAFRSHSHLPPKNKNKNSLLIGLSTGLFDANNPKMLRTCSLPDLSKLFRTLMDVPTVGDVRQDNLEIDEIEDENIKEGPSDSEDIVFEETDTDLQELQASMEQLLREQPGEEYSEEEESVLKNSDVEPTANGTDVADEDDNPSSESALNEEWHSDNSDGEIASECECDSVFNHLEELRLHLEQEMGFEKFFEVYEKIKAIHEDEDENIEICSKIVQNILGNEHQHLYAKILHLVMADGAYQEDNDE

[3] = target: T2, Serine/threonine-protein kinase Nek1 (Homo sapiens); settings: at 1 µM
[4] = target: T3, Serine/threonine-protein kinase Nek2 (Homo sapiens) (UniProt P51955); settings: at 0.1 µM
T3 sequence (whole entry): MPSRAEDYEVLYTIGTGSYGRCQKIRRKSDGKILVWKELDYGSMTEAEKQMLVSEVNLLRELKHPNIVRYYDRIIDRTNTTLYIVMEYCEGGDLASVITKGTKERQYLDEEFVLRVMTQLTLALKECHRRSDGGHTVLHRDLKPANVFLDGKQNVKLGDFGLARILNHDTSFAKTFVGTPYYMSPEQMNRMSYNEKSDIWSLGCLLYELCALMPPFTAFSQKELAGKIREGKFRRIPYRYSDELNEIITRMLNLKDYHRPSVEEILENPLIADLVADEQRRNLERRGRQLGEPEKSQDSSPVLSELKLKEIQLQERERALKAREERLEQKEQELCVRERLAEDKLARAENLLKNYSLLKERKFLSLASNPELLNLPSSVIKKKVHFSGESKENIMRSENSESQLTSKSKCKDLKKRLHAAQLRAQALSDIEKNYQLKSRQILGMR

[5] = target: T3, Serine/threonine-protein kinase Nek2 (Homo sapiens); settings: at 1 µM
[6] = target: Serine/threonine-protein kinase Nek6 (Homo sapiens) (UniProt Q9HC98); settings: at 0.1 µM
Sequence of Serine/threonine-protein kinase Nek6 (Homo sapiens) (Q9HC98 whole entry): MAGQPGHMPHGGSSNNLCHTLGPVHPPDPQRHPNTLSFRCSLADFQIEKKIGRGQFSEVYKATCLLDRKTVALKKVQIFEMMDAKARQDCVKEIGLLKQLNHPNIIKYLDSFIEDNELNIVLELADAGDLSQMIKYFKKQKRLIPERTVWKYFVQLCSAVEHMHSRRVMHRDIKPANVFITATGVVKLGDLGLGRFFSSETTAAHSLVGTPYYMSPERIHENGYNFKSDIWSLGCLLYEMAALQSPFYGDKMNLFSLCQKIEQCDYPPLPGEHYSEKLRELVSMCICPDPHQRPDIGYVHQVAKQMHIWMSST

[7] = target: Serine/threonine-protein kinase Nek6 (Homo sapiens) (UniProt Q9HC98); settings: at 1 µM
[8] = target: Serine/threonine-protein kinase Nek7 (Homo sapiens) (UniProt Q8TDX7); settings: at 0.1 µM
Sequence of Serine/threonine-protein kinase Nek7 (Homo sapiens) (Q8TDX7 whole entry, looked up): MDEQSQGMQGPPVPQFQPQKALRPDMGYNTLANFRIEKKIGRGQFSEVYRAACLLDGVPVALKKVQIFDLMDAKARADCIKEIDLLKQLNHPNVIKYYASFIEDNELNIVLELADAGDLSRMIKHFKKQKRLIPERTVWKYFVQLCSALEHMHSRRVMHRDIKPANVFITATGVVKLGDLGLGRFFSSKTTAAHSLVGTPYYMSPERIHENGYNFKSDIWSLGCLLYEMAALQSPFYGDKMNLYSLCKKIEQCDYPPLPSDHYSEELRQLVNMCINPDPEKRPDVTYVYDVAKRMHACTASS

[9] = target: Serine/threonine-protein kinase Nek7 (Homo sapiens) (UniProt Q8TDX7); settings: at 1 µM
[10] = target: T4, Serine/threonine-protein kinase Nek9 (Homo sapiens) (UniProt Q8TD19); settings: at 0.1 µM
T4 sequence (whole entry): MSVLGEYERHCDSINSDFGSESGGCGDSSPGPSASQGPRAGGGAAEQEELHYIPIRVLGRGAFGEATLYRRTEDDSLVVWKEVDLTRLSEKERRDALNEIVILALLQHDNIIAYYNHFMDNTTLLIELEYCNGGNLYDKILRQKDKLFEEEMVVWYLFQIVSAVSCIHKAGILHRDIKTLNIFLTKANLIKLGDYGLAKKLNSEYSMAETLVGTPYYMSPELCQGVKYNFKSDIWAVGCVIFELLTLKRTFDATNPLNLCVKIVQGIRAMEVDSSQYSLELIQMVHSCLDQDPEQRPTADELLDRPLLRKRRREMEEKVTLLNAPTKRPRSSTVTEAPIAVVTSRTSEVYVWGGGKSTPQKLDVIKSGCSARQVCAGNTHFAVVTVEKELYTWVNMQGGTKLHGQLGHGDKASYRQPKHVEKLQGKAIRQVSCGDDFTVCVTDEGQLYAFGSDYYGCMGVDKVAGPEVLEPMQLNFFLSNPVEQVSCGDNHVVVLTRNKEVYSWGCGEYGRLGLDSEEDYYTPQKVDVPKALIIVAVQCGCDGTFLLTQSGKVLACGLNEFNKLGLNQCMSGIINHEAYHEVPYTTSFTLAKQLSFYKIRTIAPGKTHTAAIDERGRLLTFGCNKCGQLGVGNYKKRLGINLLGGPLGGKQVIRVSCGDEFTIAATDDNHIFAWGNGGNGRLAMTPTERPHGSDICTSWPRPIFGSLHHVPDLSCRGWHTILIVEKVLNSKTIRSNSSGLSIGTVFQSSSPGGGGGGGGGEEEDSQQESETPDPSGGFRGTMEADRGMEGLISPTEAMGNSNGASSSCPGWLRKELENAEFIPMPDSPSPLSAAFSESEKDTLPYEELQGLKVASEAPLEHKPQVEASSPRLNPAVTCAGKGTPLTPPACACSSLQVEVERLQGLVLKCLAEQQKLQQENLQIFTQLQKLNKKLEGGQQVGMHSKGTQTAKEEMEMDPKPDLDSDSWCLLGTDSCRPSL

[11] = target: T4, Serine/threonine-protein kinase Nek9 (Homo sapiens); settings: at 1 µM
[12] = target: Serine/threonine-protein kinase PLK1 (Homo sapiens) (UniProt P53350); settings: at 0.1 µM
Sequence of Serine/threonine-protein kinase PLK1 (Homo sapiens) (P53350 whole entry): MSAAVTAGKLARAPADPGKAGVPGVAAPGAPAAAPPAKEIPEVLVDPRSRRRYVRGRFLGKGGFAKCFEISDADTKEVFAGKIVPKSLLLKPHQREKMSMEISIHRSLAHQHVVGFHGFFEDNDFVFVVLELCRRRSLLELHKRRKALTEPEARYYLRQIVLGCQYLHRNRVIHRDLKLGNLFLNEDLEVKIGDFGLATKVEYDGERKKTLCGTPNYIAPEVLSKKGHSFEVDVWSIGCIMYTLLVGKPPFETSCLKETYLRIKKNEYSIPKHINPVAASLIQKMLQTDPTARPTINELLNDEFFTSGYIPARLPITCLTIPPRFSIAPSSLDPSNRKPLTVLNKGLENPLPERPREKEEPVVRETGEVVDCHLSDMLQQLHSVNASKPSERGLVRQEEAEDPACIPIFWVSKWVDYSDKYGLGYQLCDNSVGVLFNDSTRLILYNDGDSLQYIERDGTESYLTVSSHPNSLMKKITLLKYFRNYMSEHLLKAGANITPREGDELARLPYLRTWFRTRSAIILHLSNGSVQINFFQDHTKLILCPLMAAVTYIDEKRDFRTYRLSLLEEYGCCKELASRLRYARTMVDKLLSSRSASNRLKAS

[13] = target: Serine/threonine-protein kinase PLK1 (Homo sapiens) (UniProt P53350); settings: at 1 µM
[14] = target: T5, Dual specificity protein kinase TTK (Homo sapiens) (UniProt P33981); settings: at 0.1 µM
T5 sequence (whole entry): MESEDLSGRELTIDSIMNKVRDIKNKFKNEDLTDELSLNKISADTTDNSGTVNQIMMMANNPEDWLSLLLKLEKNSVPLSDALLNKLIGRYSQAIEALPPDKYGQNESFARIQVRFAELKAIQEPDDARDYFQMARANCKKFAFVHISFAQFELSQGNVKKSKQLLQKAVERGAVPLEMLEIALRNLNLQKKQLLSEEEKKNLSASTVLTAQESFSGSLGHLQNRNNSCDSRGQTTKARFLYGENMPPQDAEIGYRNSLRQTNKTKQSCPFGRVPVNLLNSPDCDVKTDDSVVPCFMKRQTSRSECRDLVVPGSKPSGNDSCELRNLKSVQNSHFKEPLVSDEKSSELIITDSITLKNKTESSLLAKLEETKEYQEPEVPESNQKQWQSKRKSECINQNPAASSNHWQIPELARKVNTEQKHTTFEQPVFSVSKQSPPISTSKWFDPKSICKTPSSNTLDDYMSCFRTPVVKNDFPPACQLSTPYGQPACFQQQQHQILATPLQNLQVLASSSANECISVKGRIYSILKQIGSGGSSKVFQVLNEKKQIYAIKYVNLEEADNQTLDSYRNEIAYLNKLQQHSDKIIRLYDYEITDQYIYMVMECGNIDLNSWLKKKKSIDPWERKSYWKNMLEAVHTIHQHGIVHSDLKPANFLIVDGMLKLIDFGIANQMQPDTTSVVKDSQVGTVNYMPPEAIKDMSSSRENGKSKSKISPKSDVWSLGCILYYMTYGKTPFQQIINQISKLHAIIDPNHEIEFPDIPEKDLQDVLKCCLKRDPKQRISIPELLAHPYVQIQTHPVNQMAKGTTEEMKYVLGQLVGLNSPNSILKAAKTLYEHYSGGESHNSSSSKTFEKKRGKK

[15] = tested on: T6, Receptor-type tyrosine-protein kinase FLT3 (Homo sapiens), P36888 [D835Y]; settings: at 1 µM
T6 sequence (whole entry): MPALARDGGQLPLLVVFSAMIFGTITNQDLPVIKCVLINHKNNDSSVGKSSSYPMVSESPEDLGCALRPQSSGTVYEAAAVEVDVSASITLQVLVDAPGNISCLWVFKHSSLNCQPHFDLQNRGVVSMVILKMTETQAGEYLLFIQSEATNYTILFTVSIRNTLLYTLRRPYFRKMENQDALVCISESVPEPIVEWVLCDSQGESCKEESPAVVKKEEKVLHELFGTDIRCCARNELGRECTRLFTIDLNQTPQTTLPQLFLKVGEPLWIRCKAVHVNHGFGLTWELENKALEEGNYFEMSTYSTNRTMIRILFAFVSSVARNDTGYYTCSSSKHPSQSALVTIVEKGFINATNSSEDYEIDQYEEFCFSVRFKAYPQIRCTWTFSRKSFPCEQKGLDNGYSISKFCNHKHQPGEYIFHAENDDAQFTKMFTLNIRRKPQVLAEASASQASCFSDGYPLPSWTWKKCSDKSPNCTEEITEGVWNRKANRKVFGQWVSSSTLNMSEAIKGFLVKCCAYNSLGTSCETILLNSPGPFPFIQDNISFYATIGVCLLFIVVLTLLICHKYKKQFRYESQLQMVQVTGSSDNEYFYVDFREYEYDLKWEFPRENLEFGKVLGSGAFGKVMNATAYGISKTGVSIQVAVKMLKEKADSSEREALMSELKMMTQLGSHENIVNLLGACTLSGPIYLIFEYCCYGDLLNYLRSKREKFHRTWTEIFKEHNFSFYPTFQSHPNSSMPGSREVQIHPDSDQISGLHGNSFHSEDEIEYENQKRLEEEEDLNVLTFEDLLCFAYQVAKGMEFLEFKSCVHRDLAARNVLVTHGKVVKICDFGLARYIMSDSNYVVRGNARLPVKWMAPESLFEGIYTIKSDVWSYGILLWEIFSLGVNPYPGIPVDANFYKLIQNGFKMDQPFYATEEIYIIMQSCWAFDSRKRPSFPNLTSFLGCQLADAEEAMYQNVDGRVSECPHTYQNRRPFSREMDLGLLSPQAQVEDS

[16] = target: Vascular endothelial growth factor receptor 3 (Homo sapiens) (UniProt P35916); settings: at 0.1 µM
Sequence of Vascular endothelial growth factor receptor 3 (Homo sapiens) (P35916 whole entry): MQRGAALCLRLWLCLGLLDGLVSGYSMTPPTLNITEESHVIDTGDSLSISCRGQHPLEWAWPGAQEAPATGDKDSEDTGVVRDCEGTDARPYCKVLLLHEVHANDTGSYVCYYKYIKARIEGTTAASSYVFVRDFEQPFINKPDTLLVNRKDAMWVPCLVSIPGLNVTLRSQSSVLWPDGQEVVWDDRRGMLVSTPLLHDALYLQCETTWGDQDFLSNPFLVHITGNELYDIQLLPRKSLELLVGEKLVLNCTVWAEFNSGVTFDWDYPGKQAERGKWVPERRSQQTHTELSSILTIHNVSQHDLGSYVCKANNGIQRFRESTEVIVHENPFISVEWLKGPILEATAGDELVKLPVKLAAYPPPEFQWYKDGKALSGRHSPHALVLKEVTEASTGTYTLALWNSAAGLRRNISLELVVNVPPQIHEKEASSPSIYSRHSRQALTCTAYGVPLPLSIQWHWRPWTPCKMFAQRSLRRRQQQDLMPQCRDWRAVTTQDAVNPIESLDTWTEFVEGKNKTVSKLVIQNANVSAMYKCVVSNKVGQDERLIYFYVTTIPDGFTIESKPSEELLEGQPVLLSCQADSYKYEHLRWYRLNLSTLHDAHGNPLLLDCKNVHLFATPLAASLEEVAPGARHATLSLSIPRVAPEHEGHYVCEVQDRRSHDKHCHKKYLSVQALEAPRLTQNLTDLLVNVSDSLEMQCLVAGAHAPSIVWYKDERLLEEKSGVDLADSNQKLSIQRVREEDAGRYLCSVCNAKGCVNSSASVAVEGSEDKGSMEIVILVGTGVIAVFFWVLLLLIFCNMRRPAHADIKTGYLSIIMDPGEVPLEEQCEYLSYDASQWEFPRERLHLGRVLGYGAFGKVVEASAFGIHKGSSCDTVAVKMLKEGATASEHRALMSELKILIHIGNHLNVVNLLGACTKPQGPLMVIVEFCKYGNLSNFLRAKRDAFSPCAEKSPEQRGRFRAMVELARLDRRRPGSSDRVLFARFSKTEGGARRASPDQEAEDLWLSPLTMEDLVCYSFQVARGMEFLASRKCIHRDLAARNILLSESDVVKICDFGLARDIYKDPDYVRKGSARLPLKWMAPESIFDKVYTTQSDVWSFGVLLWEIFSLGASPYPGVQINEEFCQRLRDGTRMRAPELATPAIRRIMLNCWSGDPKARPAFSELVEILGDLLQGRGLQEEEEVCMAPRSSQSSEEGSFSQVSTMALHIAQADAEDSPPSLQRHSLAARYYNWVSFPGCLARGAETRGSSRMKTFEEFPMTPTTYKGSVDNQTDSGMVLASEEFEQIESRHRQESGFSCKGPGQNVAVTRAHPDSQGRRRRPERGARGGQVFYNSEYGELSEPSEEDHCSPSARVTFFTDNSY

[17] = target: Vascular endothelial growth factor receptor 3 (Homo sapiens) (UniProt P35916); settings: at 1 µM
[18] = target: Macrophage colony-stimulating factor 1 receptor (Homo sapiens) (UniProt P07333); settings: at 0.1 µM
Sequence of Macrophage colony-stimulating factor 1 receptor (Homo sapiens) (P07333 whole entry): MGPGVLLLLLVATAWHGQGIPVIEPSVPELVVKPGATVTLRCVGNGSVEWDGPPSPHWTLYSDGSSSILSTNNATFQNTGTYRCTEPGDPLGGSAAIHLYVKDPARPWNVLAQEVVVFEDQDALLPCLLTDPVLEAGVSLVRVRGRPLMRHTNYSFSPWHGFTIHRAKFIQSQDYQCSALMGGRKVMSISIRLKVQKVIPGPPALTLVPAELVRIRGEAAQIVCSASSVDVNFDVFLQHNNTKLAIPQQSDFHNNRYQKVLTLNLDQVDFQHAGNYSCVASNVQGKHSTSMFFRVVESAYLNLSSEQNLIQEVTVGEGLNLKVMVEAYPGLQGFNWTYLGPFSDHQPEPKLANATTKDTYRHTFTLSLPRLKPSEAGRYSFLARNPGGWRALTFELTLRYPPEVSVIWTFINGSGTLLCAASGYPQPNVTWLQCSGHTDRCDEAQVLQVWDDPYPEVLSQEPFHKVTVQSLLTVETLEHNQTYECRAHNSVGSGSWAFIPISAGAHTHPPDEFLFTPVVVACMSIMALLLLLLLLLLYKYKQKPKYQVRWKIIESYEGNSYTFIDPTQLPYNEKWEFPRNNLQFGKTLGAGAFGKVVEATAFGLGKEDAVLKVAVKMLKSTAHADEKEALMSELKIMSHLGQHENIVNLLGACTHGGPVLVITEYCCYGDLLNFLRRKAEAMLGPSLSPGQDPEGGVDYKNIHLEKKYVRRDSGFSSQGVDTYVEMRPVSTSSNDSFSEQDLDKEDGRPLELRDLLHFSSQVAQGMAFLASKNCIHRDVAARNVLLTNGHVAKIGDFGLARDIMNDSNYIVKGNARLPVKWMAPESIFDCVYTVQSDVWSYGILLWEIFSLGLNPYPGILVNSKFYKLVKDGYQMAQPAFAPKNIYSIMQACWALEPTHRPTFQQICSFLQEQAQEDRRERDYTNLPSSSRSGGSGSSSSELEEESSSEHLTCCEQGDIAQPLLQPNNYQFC

[19] = target: Macrophage colony-stimulating factor 1 receptor (Homo sapiens) (UniProt P07333); settings: at 1 µM
[20] = target: Tyrosine-protein kinase Fyn (Homo sapiens) (UniProt P06241); settings: at 0.1 µM
Sequence of Tyrosine-protein kinase Fyn (Homo sapiens) (P06241 2-537 limits assumed): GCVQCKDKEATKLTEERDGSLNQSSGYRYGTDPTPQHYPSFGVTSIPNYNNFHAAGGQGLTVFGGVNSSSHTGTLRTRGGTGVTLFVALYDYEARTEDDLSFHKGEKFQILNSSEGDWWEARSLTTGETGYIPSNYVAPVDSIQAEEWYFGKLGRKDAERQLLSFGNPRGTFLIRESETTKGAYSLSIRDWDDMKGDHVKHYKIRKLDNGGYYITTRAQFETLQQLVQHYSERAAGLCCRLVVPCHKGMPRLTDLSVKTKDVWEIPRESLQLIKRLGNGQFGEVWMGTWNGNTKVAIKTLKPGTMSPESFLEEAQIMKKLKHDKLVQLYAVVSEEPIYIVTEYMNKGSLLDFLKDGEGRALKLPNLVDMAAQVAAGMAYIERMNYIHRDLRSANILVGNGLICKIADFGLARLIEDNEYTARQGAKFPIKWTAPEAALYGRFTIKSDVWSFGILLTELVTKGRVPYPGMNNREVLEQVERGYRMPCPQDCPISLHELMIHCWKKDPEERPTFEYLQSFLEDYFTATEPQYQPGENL

Structure (SMILES)	inhibition [1]	inhibition [2]	inhibition [3]	inhibition [4]	inhibition [5]	inhibition [6]	inhibition [7]	inhibition [8]	inhibition [9]	inhibition [10]	inhibition [11]	inhibition [12]	inhibition [13]	inhibition [14]	inhibition [15]	inhibition [16]	inhibition [17]	inhibition [18]	inhibition [19]	inhibition [20]
Cc1nnc(-c2cccc(-c3ccc(C(=O)NCC4CC4)cc3)c2)o1	8.77%	3.27%	4%	6.76%	5.41%	2.74%	6.86%	4.29%	4.11%	4.46%	7.69%	4.37%	3.89%	9.53%	0.86%	4.47%	-1.03%	2.5%	1.96%	1.1%
CN1CCC(n2cnc(-c3ccc(F)cc3)c2-c2ccnc(NCCO)n2)CC1	9.51%	2.52%	3.44%	5.2%	5.72%	3.54%	5.15%	2.96%	3.39%	5.09%	8.58%	1.49%	2.42%	-0.23%	4.59%	4.64%	0.88%	3.25%	3.2%	2.96%
